Residue numbers refer to the chain shown, from its start.

Common to all, as to assay: PBM; 200 nM protein, PBS
Settings in all cases: dsDNA, one strand shown

Assay [1] concerns the target HOXA4 (Homo sapiens, UniProt Q00056 201-287, W262R).
For assay [2], the target named is HOXA4 (Homo sapiens, UniProt Q00056 201-287, R217L).
Assay [3] deals with T1, NKX2-6 (Homo sapiens, UniProt A6NCS4 118-204).
T1 sequence: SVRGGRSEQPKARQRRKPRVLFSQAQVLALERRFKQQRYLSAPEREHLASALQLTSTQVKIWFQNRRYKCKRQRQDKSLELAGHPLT

Assay [4] concerns the target HOXA4 (Homo sapiens, UniProt Q00056 201-287).
The target in assay [5] is T2, NKX2-6 (Homo sapiens, UniProt A6NCS4 118-204, F151L).
T2 sequence: T1 sequence with F34L

In assay [6] the target is HOXA4 (Homo sapiens, UniProt Q00056 201-287, W262F).
Sequence of HOXA4 (Homo sapiens, UniProt Q00056 201-287, W262F) (Q00056 201-287 W262F): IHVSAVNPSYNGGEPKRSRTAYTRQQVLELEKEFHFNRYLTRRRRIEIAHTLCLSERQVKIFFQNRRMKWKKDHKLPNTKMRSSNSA
Assay [7] concerns the target HOXA2 (Homo sapiens, UniProt O43364 129-215, R185T).
Assay [8] addresses HOXA2 (Homo sapiens, UniProt O43364 129-215, R185K).
For assay [9], the target named is VAX1 (Homo sapiens, UniProt Q5SQQ9 86-172).
Sequence of VAX1 (Homo sapiens, UniProt Q5SQQ9 86-172) (Q5SQQ9 86-172): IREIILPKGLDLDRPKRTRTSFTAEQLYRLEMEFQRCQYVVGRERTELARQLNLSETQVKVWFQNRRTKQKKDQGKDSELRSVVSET
Assay [10] concerns the target VAX1 (Homo sapiens, UniProt Q5SQQ9 86-172, T142I).
Assay [11] has as its target HOXA2 (Homo sapiens, UniProt O43364 129-215, Y150S).
For assay [12], the target named is HOXA2 (Homo sapiens, UniProt O43364 129-215).
Sequence of HOXA2 (Homo sapiens, UniProt O43364 129-215) (O43364 129-215): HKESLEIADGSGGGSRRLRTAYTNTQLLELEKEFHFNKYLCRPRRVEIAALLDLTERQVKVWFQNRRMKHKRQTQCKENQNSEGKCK
Assay [13] deals with VAX1 (Homo sapiens, UniProt Q5SQQ9 86-172, K157R).
Sequence of VAX1 (Homo sapiens, UniProt Q5SQQ9 86-172, K157R) (Q5SQQ9 86-172 K157R): as the sequence (Q5SQQ9 86-172) above, with K72R counted along it
Assay [14] has as its target ALX3 (Homo sapiens, UniProt O95076 139-225, N203Q).
Assay [15] concerns the target ALX3 (Homo sapiens, UniProt O95076 139-225).
Assay [16] deals with ALX3 (Homo sapiens, UniProt O95076 139-225, L168Q).
Sequence of ALX3 (Homo sapiens, UniProt O95076 139-225, L168Q) (O95076 139-225 L168Q): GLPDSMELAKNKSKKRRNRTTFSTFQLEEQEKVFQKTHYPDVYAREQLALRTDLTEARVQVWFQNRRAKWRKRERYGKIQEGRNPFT
Assay [17] has as its target ALX3 (Homo sapiens, UniProt O95076 139-225, L168V).
Assay [18] concerns the target ALX3 (Homo sapiens, UniProt O95076 139-225, N203S).
Assay [19] concerns the target PROP1 (Homo sapiens, UniProt O75360 56-141).
Assay [20] concerns the target PROP1 (Homo sapiens, UniProt O75360 56-141, R99H).
In assay [21] the target is PROP1 (Homo sapiens, UniProt O75360 56-141, F88S).
Sequence of PROP1 (Homo sapiens, UniProt O75360 56-141, F88S) (O75360 56-141 F88S): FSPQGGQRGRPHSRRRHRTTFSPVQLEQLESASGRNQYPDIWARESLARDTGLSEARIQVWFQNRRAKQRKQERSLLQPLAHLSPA

Sequence of HOXA4 (Homo sapiens, UniProt Q00056 201-287, R217L) (Q00056 201-287 R217L): as the sequence (Q00056 201-287 W262F) above, with R17L, F62W counted along it
Sequence of HOXA4 (Homo sapiens, UniProt Q00056 201-287) (Q00056 201-287): as the sequence (Q00056 201-287 W262F) above, with F62W counted along it
Sequence of ALX3 (Homo sapiens, UniProt O95076 139-225, N203S) (O95076 139-225 N203S): as the sequence (O95076 139-225 L168Q) above, with Q30L, N65S counted along it
Sequence of ALX3 (Homo sapiens, UniProt O95076 139-225, N203Q) (O95076 139-225 N203Q): as the sequence (O95076 139-225 L168Q) above, with Q30L, N65Q counted along it
Sequence of ALX3 (Homo sapiens, UniProt O95076 139-225, L168V) (O95076 139-225 L168V): as the sequence (O95076 139-225 L168Q) above, with Q30V counted along it
Sequence of HOXA4 (Homo sapiens, UniProt Q00056 201-287, W262R) (Q00056 201-287 W262R): as the sequence (Q00056 201-287 W262F) above, with F62R counted along it
Sequence of ALX3 (Homo sapiens, UniProt O95076 139-225) (O95076 139-225): as the sequence (O95076 139-225 L168Q) above, with Q30L counted along it
Sequence of HOXA2 (Homo sapiens, UniProt O43364 129-215, R185K) (O43364 129-215 R185K): as the sequence (O43364 129-215) above, with R57K counted along it
Sequence of HOXA2 (Homo sapiens, UniProt O43364 129-215, R185T) (O43364 129-215 R185T): as the sequence (O43364 129-215) above, with R57T counted along it
Sequence of HOXA2 (Homo sapiens, UniProt O43364 129-215, Y150S) (O43364 129-215 Y150S): as the sequence (O43364 129-215) above, with Y22S counted along it
Sequence of PROP1 (Homo sapiens, UniProt O75360 56-141) (O75360 56-141): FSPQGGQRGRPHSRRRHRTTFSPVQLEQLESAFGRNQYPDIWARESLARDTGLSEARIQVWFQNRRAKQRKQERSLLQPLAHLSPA
Sequence of VAX1 (Homo sapiens, UniProt Q5SQQ9 86-172, T142I) (Q5SQQ9 86-172 T142I): as the sequence (Q5SQQ9 86-172) above, with T57I counted along it
Sequence of PROP1 (Homo sapiens, UniProt O75360 56-141, R99H) (O75360 56-141 R99H): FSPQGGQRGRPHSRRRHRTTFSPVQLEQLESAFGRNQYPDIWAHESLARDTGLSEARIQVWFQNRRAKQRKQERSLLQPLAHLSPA

Consider CCCGTGTC, for which the binding signal in the assay with HOXA4 [1] was 9.85 upbm affinity estimate (log intensity, higher = more binding, comparable within an allelic series); with HOXA4 [2], 9.73 upbm affinity estimate (log intensity, higher = more binding, comparable within an allelic series); with NKX2-6 [3], 9.5 upbm affinity estimate (log intensity, higher = more binding, comparable within an allelic series); with HOXA4 [4] it was 9.62 upbm affinity estimate (log intensity, higher = more binding, comparable within an allelic series); with NKX2-6 [5], 9.22 upbm affinity estimate (log intensity, higher = more binding, comparable within an allelic series); with HOXA4 [6] it was 9.79 upbm affinity estimate (log intensity, higher = more binding, comparable within an allelic series).
Regarding CCCATGGC, the binding signal in the assay with HOXA4 [1] was 9.82 upbm affinity estimate (log intensity, higher = more binding, comparable within an allelic series); with HOXA4 [2], 9.81 upbm affinity estimate (log intensity, higher = more binding, comparable within an allelic series); with HOXA4 [4] it was 9.77 upbm affinity estimate (log intensity, higher = more binding, comparable within an allelic series); with HOXA4 [6] it was 9.85 upbm affinity estimate (log intensity, higher = more binding, comparable within an allelic series).
ACCCGTAG: the binding signal with HOXA4 [1] is 9.8 upbm affinity estimate (log intensity, higher = more binding, comparable within an allelic series); in the assay with HOXA4 [2] it was 9.7 upbm affinity estimate (log intensity, higher = more binding, comparable within an allelic series); with HOXA4 [4] it was 9.84 upbm affinity estimate (log intensity, higher = more binding, comparable within an allelic series); with HOXA4 [6], 9.82 upbm affinity estimate (log intensity, higher = more binding, comparable within an allelic series).
For ATAATGAG, the binding signal with HOXA4 [1] is 10.5 upbm affinity estimate (log intensity, higher = more binding, comparable within an allelic series); in the assay with HOXA2 [7], 12.5 upbm affinity estimate (log intensity, higher = more binding, comparable within an allelic series); with HOXA4 [2], 11.8 upbm affinity estimate (log intensity, higher = more binding, comparable within an allelic series); with HOXA2 [8], 13.2 upbm affinity estimate (log intensity, higher = more binding, comparable within an allelic series); with HOXA4 [4], 13.6 upbm affinity estimate (log intensity, higher = more binding, comparable within an allelic series); with VAX1 [9], 12.8 upbm affinity estimate (log intensity, higher = more binding, comparable within an allelic series). Moreover, the binding signal was 12.6 upbm affinity estimate (log intensity, higher = more binding, comparable within an allelic series) with VAX1 [10]; 10.8 upbm affinity estimate (log intensity, higher = more binding, comparable within an allelic series) with HOXA2 [11]; 11.2 upbm affinity estimate (log intensity, higher = more binding, comparable within an allelic series) with HOXA4 [6]; 12.3 upbm affinity estimate (log intensity, higher = more binding, comparable within an allelic series) with HOXA2 [12]; 12.5 upbm affinity estimate (log intensity, higher = more binding, comparable within an allelic series) with VAX1 [13].
Take ACCCCCCG: the binding signal was 9.65 upbm affinity estimate (log intensity, higher = more binding, comparable within an allelic series) with HOXA4 [1]; 9.8 upbm affinity estimate (log intensity, higher = more binding, comparable within an allelic series) with HOXA4 [2]; 7.72 upbm affinity estimate (log intensity, higher = more binding, comparable within an allelic series) with ALX3 [14]; 9.16 upbm affinity estimate (log intensity, higher = more binding, comparable within an allelic series) in the assay with NKX2-6 [3]; 9.93 upbm affinity estimate (log intensity, higher = more binding, comparable within an allelic series) with HOXA4 [4]; 7.75 upbm affinity estimate (log intensity, higher = more binding, comparable within an allelic series) with ALX3 [15]. Moreover, the binding signal in the assay with ALX3 [16] was 7.65 upbm affinity estimate (log intensity, higher = more binding, comparable within an allelic series); with NKX2-6 [5] it was 9.07 upbm affinity estimate (log intensity, higher = more binding, comparable within an allelic series); with ALX3 [17], 7.57 upbm affinity estimate (log intensity, higher = more binding, comparable within an allelic series); with HOXA4 [6], 9.7 upbm affinity estimate (log intensity, higher = more binding, comparable within an allelic series); in the assay with ALX3 [18], 7.73 upbm affinity estimate (log intensity, higher = more binding, comparable within an allelic series).
With ATCCCCCC, the binding signal is 9.64 upbm affinity estimate (log intensity, higher = more binding, comparable within an allelic series) in the assay with HOXA4 [1]; 7.17 upbm affinity estimate (log intensity, higher = more binding, comparable within an allelic series) with HOXA2 [7]; 9.49 upbm affinity estimate (log intensity, higher = more binding, comparable within an allelic series) with HOXA4 [2]; 7.65 upbm affinity estimate (log intensity, higher = more binding, comparable within an allelic series) with ALX3 [14]; 10.1 upbm affinity estimate (log intensity, higher = more binding, comparable within an allelic series) in the assay with HOXA2 [8]; 9.5 upbm affinity estimate (log intensity, higher = more binding, comparable within an allelic series) in the assay with HOXA4 [4]. The binding signal in the assay with ALX3 [15] was 7.91 upbm affinity estimate (log intensity, higher = more binding, comparable within an allelic series); with ALX3 [16], 7.61 upbm affinity estimate (log intensity, higher = more binding, comparable within an allelic series); with ALX3 [17], 7.58 upbm affinity estimate (log intensity, higher = more binding, comparable within an allelic series); with HOXA2 [11] it was 10.4 upbm affinity estimate (log intensity, higher = more binding, comparable within an allelic series); in the assay with HOXA4 [6] it was 9.46 upbm affinity estimate (log intensity, higher = more binding, comparable within an allelic series); in the assay with ALX3 [18], 7.67 upbm affinity estimate (log intensity, higher = more binding, comparable within an allelic series). Also, in the assay with HOXA2 [12], the binding signal is 7.3 upbm affinity estimate (log intensity, higher = more binding, comparable within an allelic series).
Take CCCAGACC: the binding signal in the assay with HOXA4 [1] was 9.9 upbm affinity estimate (log intensity, higher = more binding, comparable within an allelic series); in the assay with HOXA4 [2] it was 9.76 upbm affinity estimate (log intensity, higher = more binding, comparable within an allelic series); with ALX3 [14], 7.81 upbm affinity estimate (log intensity, higher = more binding, comparable within an allelic series); with HOXA4 [4] it was 9.51 upbm affinity estimate (log intensity, higher = more binding, comparable within an allelic series); with ALX3 [15], 7.71 upbm affinity estimate (log intensity, higher = more binding, comparable within an allelic series); with PROP1 [19], 6.45 upbm affinity estimate (log intensity, higher = more binding, comparable within an allelic series). Further, the binding signal was 6.71 upbm affinity estimate (log intensity, higher = more binding, comparable within an allelic series) in the assay with PROP1 [20]; 7.78 upbm affinity estimate (log intensity, higher = more binding, comparable within an allelic series) in the assay with ALX3 [16]; 7.7 upbm affinity estimate (log intensity, higher = more binding, comparable within an allelic series) in the assay with ALX3 [17]; 6.48 upbm affinity estimate (log intensity, higher = more binding, comparable within an allelic series) with PROP1 [21]; 9.84 upbm affinity estimate (log intensity, higher = more binding, comparable within an allelic series) with HOXA4 [6]; 7.84 upbm affinity estimate (log intensity, higher = more binding, comparable within an allelic series) in the assay with ALX3 [18].
